RE007 growth inh: qHTS Assay for Inhibitors of the HIV-1 protein Vpr. S. pombe RE007 Vpr strain, BacTiter-Glo ATP luminescence, 24 h. Potency, µM (titrated, usually from 92.2 µM), actives largely listed as inhibitors. hit rate 0.21% among 360,000. AID 651644, 2012; active = well fitted falling curve with a large enough effect; inconclusive = small, poorly fitted or top-dose-only effect; inactive = no such curve, though single readings can be large or run the other way; also: nearly all actives have a fitted effect of over 50% in size
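Fission yeast strain RE007, carrying one chromosomally integrated HIV-1 vpr copy, was seeded at OD 0.01 in PMG+AL medium with 23 nL pinned compound. After 24 h at 30 °C and 99% humidity, viability was read by BacTiter-Glo luminescence.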
CHX counter: Cycloheximide Counterscreen for Small Molecule Inhibitors of Shiga Toxin; max response, %; hit rate 12% among 300,000; cell reporter, cycloheximide protein synthesis inhibition counterscreen; AID 2314, 2010; in the data active = max response mostly above about 13%, no sharp cut-off; inactive = mostly below about 14%; also: read at 38.3 µM for the half of the compounds with a filed dose
LmPK inh: qHTS Assay for Inhibitors of Leishmania Mexicana Pyruvate Kinase (LmPK); Q27686; purified LmPK, Kinase-Glo ATP luminescence, 1 h; Potency, µM (highest dose often 57.5 µM), hits mostly inhibitors; hit rate 0.37% among 290,000
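Screened at intermediate enzyme activity to detect both inhibitors and activators: LmPK at 0.1 nM, with a 0.5 nM enzyme column as activation reference. PEP 0.5 mM, ADP 0.1 mM; ATP detected by luminescence after 1 h.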
Shiga inhibitor: A qHTS for Small Molecule Inhibitors of Shiga Toxin | Vero cells, Shiga toxin protein synthesis inhibition reporter | inhibition, % at 38.7 µM | hit rate 9.2% among 290,000 | AID 2315, 2010; in the data active = inhibition mostly above about 28%, no sharp cut-off; inactive = mostly below about 43%
TbPYK inhibitor: qHTS of Trypanosoma Brucei Inhibitors; hit rate 0.12% among 410,000; Potency, µM (series often up to 76.8 µM), actives largely listed as inhibitors; pyruvate kinase (Trypanosoma brucei), Q57TT1; AID 624173, 2012; TbPYK enzyme, Kinase-Glo Plus ATP luminescence, 45 min; also: nearly all actives have a fitted effect of over 50% in size
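Luminescent Kinase-Glo Plus end-point after 45 min room-temperature reaction of T. brucei pyruvate kinase started with 130 uM ADP (final). Buffer TEA 50 mM pH 7.2 with KCl, MgCl2, BSA, Tween-20; titration-based qHTS with fitted concentration-effect curves.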
Giardia FBPA inh: qHTS Assay for Inhibitors of Fructose-1,6-bisphosphate Aldolase from Giardia Lamblia | hit rate 0.71% among 290,000 | A8B2U2 | purified Giardia FBPA | Potency, µM (top dose mostly 59.6 µM), most hits filed as inhibitors; also: nearly all actives have a fitted effect of over 55% in size
Target sequence (A8B2U2 whole entry, looked up): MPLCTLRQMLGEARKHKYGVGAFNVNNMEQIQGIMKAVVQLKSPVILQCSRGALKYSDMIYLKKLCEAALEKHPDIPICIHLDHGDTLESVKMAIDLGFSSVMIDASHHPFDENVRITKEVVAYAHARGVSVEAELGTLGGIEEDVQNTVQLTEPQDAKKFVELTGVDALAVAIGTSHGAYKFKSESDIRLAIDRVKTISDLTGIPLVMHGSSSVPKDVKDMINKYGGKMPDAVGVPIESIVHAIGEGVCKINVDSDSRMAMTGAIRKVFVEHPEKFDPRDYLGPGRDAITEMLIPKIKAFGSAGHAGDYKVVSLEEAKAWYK
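40 nM FBPA preincubated 10 min at RT with compound (up to 57.5 uM final), then substrate plus GAPDH/TPI/NAD/arsenate coupling and diaphorase/resazurin added. Fluorescence read after 20 min at RT, 525/598 nm.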
Hits are given with their value; . = inactive; ? = inconclusive; / = no result shown; + = active, no number; [ ] = dose if it differs, or a comment. The sample as a whole holds a higher share of hits than the screen did. Unless noted, calls follow the shape of the dose curve; as a rule, active = well fitted curve in the direction sought with a large enough effect; inconclusive = small, poorly fitted or top-dose-only effect, or another doubt; inactive = no such curve, though single readings can be large; an effect the other way counts as inactive or inconclusive.

SMILES	RE007 growth inh	CHX counter	LmPK inh	Shiga inhibitor	TbPYK inhibitor	Giardia FBPA inh
Cc1c(CCO)c(=O)n(C)n1C(=O)c1ccc(F)cc1	.	.	.	.	.	.
Cc1ccc(C(=O)Nc2cccc3ccccc23)cc1	.	29	.	35	.	.
CCOc1ccc(C2=Nc3ccccc3C(c3ccc(N4CCOCC4)cc3)=NN2)cc1	.	45.7	.	162.8	.	.
C=CCc1cccc(CNc2nc3ccccc3n2C)c1O	.	.	.	.	.	.
CCOc1ccc(S(=O)(=O)c2cn(C)c3ccccc3c2=O)cc1	/	/	/	/	.	/
Cc1cc(-c2ccccc2)nc(N/N=C/c2ccc([N+](=O)[O-])cc2)n1	.	.	.	.	.	.
CCOC(=O)Cc1csc(N/N=C/c2ccc(C(F)(F)F)cc2)n1	.	22	.	.	.	.
COc1ccc(-c2csc(Nc3cccnc3)n2)cc1OC	.	.	.	+	.	.
Cc1ccccc1NC(=O)c1c(C)oc2ccc(O)c(CN3CCCC(C)C3)c12 (configuration not stated)	/	/	/	/	.	/
O=C(Nc1cccc(C(=O)N2CCCCCC2)c1)c1ccco1	.	10.4	.	.	.	.
COc1cnn(-c2cccc(C)c2)c(=O)c1Cl	.	19.3	.	.	.	.
COc1cccc(NC(=O)N2CCOCC2)c1	.	.	.	.	.	.
CCOc1ccc2nc(NC(=O)C34CC5CC(CC(NC(C)=O)(C5)C3)C4)sc2c1	.	.	.	.	.	/
Cc1ccc(S(=O)(=O)N2CCCc3ccccc32)cc1C	.	17	.	23	.	.
Cc1ccc(-c2nc3ccccc3o2)cc1NC(=O)Cc1cccs1	.	.	.	.	.	.
COc1cc(CNc2ccc(N3CCCC3)cc2)ccc1OCc1ccccc1F	.	63.5	.	173.0	.	.
O=c1nc(N/N=C/C=C/c2ccccc2)cn[nH]1	.	36.5	?	67.3	.	.
CCCCCn1ncc2c3sc(C)cc3n(C)c2c1=O	/	32	/	91	/	/
O=C(Cc1ccc(Cl)cc1)NCC(c1cccs1)S(=O)(=O)c1ccccc1 (configuration not stated)	/	/	/	/	.	/
COc1ccccc1C(=O)NC(=O)CSc1nnc(N)s1	.	/	/	/	.	/
C/C(=N\O)c1cccc(Br)c1	.	.	.	.	.	.
CCC(=O)Nc1ccc(C(=O)CSc2nc3ccc(C)cc3[nH]2)cc1	.	19.0	.	.	.	.
CCCCSc1nnc2n(-c3cccc(C)c3)c(=O)c3c4c(sc3n12)CCCC4	/	/	/	/	.	/
Nc1ccc(-c2cn3cccnc3n2)cc1	.	17.4	.	.	.	.
COc1ccc(OCCOc2ccccc2[N+](=O)[O-])cc1	.	39	.	.	.	.
SMILES	RE007 growth inh	CHX counter	LmPK inh	Shiga inhibitor	TbPYK inhibitor	Giardia FBPA inh
CCc1ccccc1NC(=O)CN(Cc1ccccc1)S(=O)(=O)c1ccc2nc(C)sc2c1	/	/	/	/	.	/
Cc1cc(NC(=O)CSC2=NS(=O)(=O)c3cc(F)ccc3N2)no1	.	/	/	/	.	/
COc1cc(NC(=O)CSc2nnc(NC(C)C)s2)cc(OC)c1OC	.	.	.	.	.	.
S=c1nc(Cc2ccc(Cl)cc2)[nH]c2ccccc12	.	13	.	.	.	.
CC(C)(C)NC(=O)C(c1ccncc1)N(Cc1ccco1)C(=O)c1ccc(-c2ccccc2)[nH]1 (configuration not stated)	.	39	.	91	.	.
Nc1nnnn1/N=C/c1ccc(O)cc1	.	.	16µM	.	.	.
Cc1ccc(NC(=O)C(Cc2ccccc2)n2cccc2)cc1C (configuration not stated)	/	/	/	/	.	/
O=C(Nc1cc(S(=O)(=O)N2CCOCC2)ccc1N1CCCCC1)c1ccccc1Br	.	/	/	/	.	/
O=C(/C=C/c1cn(CC(O)CN2CCCCC2)c2ccccc12)c1ccccc1 (configuration not stated)	.	.	.	.	.	.
CCN1C(=O)/C(=C2/C=Cc3ccccc3N2CC)SC1=S	.	14	.	.	.	.
Cc1cccc2cc(C#N)c(NCCNS(=O)(=O)c3ccccc3)nc12	.	.	.	.	.	.
COc1ccc2nc(NC(=O)CSc3nccc(C)n3)sc2c1	.	.	.	.	.	.
CCOC(=O)c1[nH]c2c(c1-c1ccccc1)C(=O)CC(c1ccccc1)C2 (configuration not stated)	.	41	.	54	.	.
O=C(NCC(=O)N1CCCC1)c1ccc(Cl)cc1	.	16	.	27	.	.
O=C(COc1ccccc1Br)NC(=O)NC1CCCC1	.	/	/	/	.	/
O=C(Nc1ccc(Cl)cc1Cl)C1=Cc2ccccc2OC1	.	53.5	.	67.6	.	.
O=C(Nc1cccc(C(F)(F)F)c1)c1cc(-c2cccs2)on1	.	23	.	.	.	.
CCOC(=O)c1[nH]c2c(c1Cc1ccccc1)C(=O)CC(c1ccccc1)C2 (configuration not stated)	/	/	/	/	.	/
CC1=NNC(=O)C1CCC(=O)N/N=C/c1ccco1 (configuration not stated)	.	.	.	.	.	.
CC(C)c1ccccc1NC(=O)C1CC(=O)N(C2CCCC2)C1 (configuration not stated)	.	.	.	.	.	.
O=C(Nc1ccc2nn(-c3ccccc3)nc2c1)c1ccco1	.	47	.	72	.	.
CN(C)S(=O)(=O)c1cccc(NC(=O)c2c[nH]c3ccccc23)c1	.	16	.	64	.	.
Cc1onc(-c2c(Cl)cccc2Cl)c1NC(=O)NNc1ccccc1	.	.	.	.	.	.
Cc1cc2nc(-c3cccc(NC(=O)c4ccc(Br)o4)c3C)oc2cc1C	.	24	.	.	.	.
Cc1ccc(C)c(Nc2ncnc3c2cnn3-c2ccc(F)cc2)c1	/	/	/	/	.	/
SMILES	RE007 growth inh	CHX counter	LmPK inh	Shiga inhibitor	TbPYK inhibitor	Giardia FBPA inh
O=C(CNC(=O)c1ccccc1F)NCCOc1ccccc1Cl	.	15	.	+	.	.
CN(C)c1ccc2c(-c3ccccc3)c3ccc(=[N+](C)C)cc-3oc2c1	/	.	/	.	/	.
c1csc(-c2nnc(N3CCOCC3)c3ccccc23)c1	.	.	.	.	.	.
CN(C)c1ccc(NC(=S)NC23CC4CC(CC(C4)C2)C3)cc1	.	43.7	.	52.2	.	.
Cc1onc(-c2c(Cl)cccc2Cl)c1NC(=O)NNc1ccccn1	.	29	.	.	.	.
Cc1ccccc1C(=O)Nc1nnc(SCC(=O)NC2CC2)s1	.	30	.	64	.	/
CCN(CC)c1ccc(N=Nc2nn(C)c(C)c2[N+](=O)[O-])cc1	.	64.6	.	86.7	.	.

Screening results from PubChem.
